# About 3,000 (1%) of roughly 290,000 compounds were called active. For the sample, actives were picked, then their nearest neighbours and some compounds at random. Values without a mark were called inactive. Rule as the data show it: active = inhibition mostly above about 36% (no sharp cut-off); inactive = mostly below about 34%.
# Test: NOD1 signaling inhibitors, primary screen, cell-based, luminescence, uHTS (AID 1578);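 also: HEK-293T reporter cells stimulated with the NOD1 agonist gamma-tri-DAP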
# Conditions: NOD1-driven NF-kB luciferase reporter cells, at 4 µM, stronger effect = higher value
row,SMILES,inhibition
1,Cc1ccc(OCC(=O)NNc2c3ccccc3nc3ccccc23)cc1,52.5%
2,Cc1nn(Cc2ccccc2)c(C)c1NC(=O)c1cc2nc(-c3ccco3)cc(C(F)(F)F)n2n1,-2%
3,COCCCNc1ncnc2c1[nH]c1ccccc12,-16.9%
4,COc1ccc(N(C(=O)CCl)C(C(=O)NCCc2ccccc2)c2cccs2)cc1Cl (configuration not stated),63.5%
5,COc1ccc(C2c3[nH]c4ccccc4c3CCN2CCCn2cccn2)c(C)c1C (configuration not stated),-26.9%
6,COc1ccc(OC)c(NC(=S)NC(=O)c2ccc(Br)o2)c1,-27.7%
7,CN(C)S(=O)(=O)c1cccc(NC(=O)c2cnccn2)c1,-27.8%
8,CCOC(=O)N1CCN(C(=O)c2ccc3c(c2)N(Cc2ccc(C)cc2)CCS3)CC1,45.5%
9,COC(=O)c1ccc2c(=O)n(Cc3ccco3)c(SCC(=O)Nc3cc(C)on3)nc2c1,-44.8%
10,CO/N=C(/CS(=O)c1ccc(Br)cc1)c1ccc(OC)cc1 (configuration not stated),-16%
11,CCOc1cc(/C=N/O)ccc1OCc1ccc([N+](=O)[O-])cc1,-20.2%
12,Cc1ccc(NC(=O)CSc2nn(-c3ccc(Cl)cc3)c(=S)s2)cc1S(=O)(=O)N(C)C,53.2%
13,CCOc1cccc(CNc2ccc(O)cc2)c1OCc1ccc(Cl)cc1,22.1%
14,Cc1ccc(NC(=O)c2cc(=O)c3ccccc3o2)cc1S(=O)(=O)N1CCOCC1,-6.6%
15,CCCC(=O)NCCc1nc2ccccc2n1CCC,-14.2%
16,O=C(CN(C(=O)CNS(=O)(=O)c1ccccc1)c1ccc2c(c1)OCCO2)NC1CCCCC1,-17.9%
17,CCN(CC)C(=O)C[n+]1cccc(/C=N/O)c1,-12.8%
18,Clc1ccc2c(NCc3ccco3)ncnc2c1,16.7%
19,O=C(NC(=S)Nc1cccc2cccnc12)c1ccccc1,-2.9%
20,CN(C)c1nc(C=C(C#N)C#N)c(Cl)n1-c1ccc(F)cc1,80.7% (active)
21,COc1ccc2c(CC(=O)Nc3ccccc3N3CCOCC3)coc2c1,16.3%
22,CCN(C(=O)CSc1nncs1)c1c(N)n(Cc2ccccc2)c(=O)[nH]c1=O,4.6%
23,O=C(Nc1nncs1)c1cccc(S(=O)(=O)N2CCc3ccccc32)c1,-12.7%
24,CC(=O)Nc1cc2c(ccc3ccccc32)oc1=O,-21.7%
25,CCOC(=O)C(=Cc1ccccc1OC)C(=O)OCC,47.6% (active)

row,SMILES,inhibition
1,O=C(CN1C(=O)COc2ccccc21)NCCN1CCOCC1,-38%
2,O=C(O)c1ccc(N/N=C/c2cccc(F)c2)cc1,-22.9%
3,CN1CCN(CC(=O)N2c3ccccc3C(=O)Nc3cccnc32)CC1,-42.1%
4,NC(=O)c1nnn(-c2ccccc2)c1N,-28.7%
5,O=C(CCl)N(C1CCCC1)C1CCS(=O)(=O)C1 (configuration not stated),35.5%
6,COc1ccc(C(=O)Nc2cc(C)on2)cc1[N+](=O)[O-],-31.1%
7,Cc1ccccc1OCc1nc2ccccc2c(=O)n1/N=C/c1ccco1,31.5%
8,Cc1cccc(-c2nc(CS(=O)CC(=O)NC(C)CCc3ccccc3)c(C)o2)c1 (configuration not stated),20.6%
9,Cc1c(CBr)[n+](=O)c2c(n1[O-])C(Br)CCC2Br (configuration not stated),-9.7%
10,Cc1cc(Br)ccc1OCCCCNCCO,-40.2%
11,COCCn1c(C)cc(C(=O)CSc2nc(C)c(C)c(C)n2)c1C,-5.4%
12,CN(C)S(=O)(=O)c1cccc(N=C2NN=C(c3ccccc3)CS2)c1,26.1%
13,Cc1cc2oc(=O)cc(Cn3ccnc3)c2cc1Cl,0.9%
14,COCCn1c(=NC(=O)/C=C/c2ccccc2Cl)sc2cc(NC(C)=O)ccc21,85% (active)
15,CCN1C(=O)/C(=C/N(C)c2ccccc2)OC1=S,-15.3%
16,CCCCn1c(CCC(=O)O)nc2c1c(=O)[nH]c(=O)n2CCC,-15.7%
17,Clc1ccc(-n2ncc3c(N4CCCC4)ncnc32)cc1,39.9%
18,CC(C(=O)Nc1ccc2c(c1)OCO2)N(c1ccc(Cl)cc1)S(C)(=O)=O (configuration not stated),-9.6%
19,COc1ccc(Sc2ccc(/C=C3\C(=O)NN(c4ccccc4)C3=O)o2)cc1,-2.5%
20,O=C(N/N=C/c1ccccc1Br)C1CC1,-25.3%
21,COC(=O)c1cc(CSc2ncnc3sccc23)oc1C,-1.8%
22,Cn1c(=O)c2nc(Cl)c(-c3ccccc3)nc2n(C)c1=O,-30.8%
23,Brc1cccc(-c2nc3cccnc3nc2-c2cccc(Br)c2)c1,23.6%
24,CCn1c(=O)c2cc(C(=O)NCc3cccs3)sc2c2ccccc21,-17.9%
25,CCOC(=O)c1[nH]ncc1CN1CCCC(C(=O)c2ccc(C(C)(C)C)cc2)C1 (configuration not stated),-29.3%

row,SMILES,inhibition
1,N/C(=N/S(=O)(=O)c1ccccc1)c1cccc([N+](=O)[O-])c1,2%
2,CCOC(=O)c1cnc(N2CCN(c3ccccc3)CC2)[nH]c1=O,1.6%
3,O=[N+]([O-])c1cc(Cl)cc(/C=N/Nc2nc3ccccc3s2)c1O,1.6%
4,c1ccc(-n2ncc3c(N4CCCCC4)ncnc32)cc1,61.4% (active)
5,O=C(CCl)Nc1cccc(CP(=O)(c2ccccc2)c2ccccc2)c1,106% (active)
6,COc1cc(/C=C(/Sc2nnc(-c3ccc(F)cc3)o2)C(=O)O)ccc1OC(F)F,-21.8%
7,O=C(N/N=C(\c1ccccc1)c1ccccn1)c1cccc([N+](=O)[O-])c1,103% (active)
8,CC(NC(=O)CCCc1c[nH]c2ccccc12)c1ccc(F)cc1 (configuration not stated),51.3% (active)
9,OCC1(CCOc2ccccc2)CCN(CC2=Cc3cc(Cl)ccc3OC2)CC1,-37.6%
10,CCOc1cc(/C=C2/COc3ccccc3C2=O)ccc1OCC(=O)N(C)C,36.8%
11,Cc1ccc(-n2[nH]c(C)c(C=NC34CN5CN(CN(C5)C3)C4)c2=O)cc1C,9.5%
12,CCCNC(=S)N1CCC(C(=O)c2ccc(F)cc2)CC1,-20.1%
13,COc1ccc(CNC(=O)C(c2cccs2)N(Cc2ccco2)C(=O)Cc2cccs2)cc1 (configuration not stated),23.3%
14,CCCCCn1c(N)c(C#N)c2nc3ccccc3nc21,8.5%
15,Cc1ccc2sc(N(CCCN(C)C)C(=O)CCS(=O)(=O)c3ccccc3)nc2c1C,-27%
16,CCOc1ccc(NC(=O)CCSc2nnc(C)s2)cc1,7.9%
17,CC(C)C(=O)NC(NC1CCS(=O)(=O)C1)C(Cl)(Cl)Cl (configuration not stated),-26.8%
18,O=NN(CCc1ccncc1)c1ccc(OCc2ccccc2)cc1,43.7% (active)
19,COCCn1c(-c2ccc(OC)cc2)cnc1SCC(=O)Nc1cccc2ccccc12,-37.9%
20,COc1ccc(N(CC(=O)Nc2ccc3c(c2)OCCO3)S(C)(=O)=O)c(OC)c1,-7.6%
21,CN(CCC#N)c1ccc(/C=C(\C#N)c2ccccn2)cc1,30.9%
22,CCOC(=O)c1c(CN2CCOCC2)n(-c2ccccc2)c2cc(Br)c(O)cc12,67% (active)
23,N#Cc1nc(Cc2ccccc2)oc1NCc1ccccc1Cl,57% (active)
24,COc1ccc(OC)c(NC(=O)CNC(=O)Cn2ccc3ccccc3c2=O)c1,-4%
25,O=C(NCCc1ccccc1)C(c1cccs1)N(C(=O)c1csnn1)C1CC1 (configuration not stated),-15.8%

row,SMILES,inhibition
1,CCC(=O)Nc1ccc(N2CCCCC2)cc1,0.2%
2,N#Cc1ccc(OCC(O)CS(=O)(=O)c2ccccc2)cc1 (configuration not stated),-22.8%
3,O=C(NC1CCCCCCC1)c1cc(COc2ccc3ncccc3c2)on1,44.4% (active)
4,O=C(Nc1ccc([N+](=O)[O-])cn1)c1ccc2c(c1)OCO2,-49.4%
5,O=C(N/N=C/C=C\c1ccccc1[N+](=O)[O-])c1ccncc1,-7.4%
6,Cc1cc(/C=C2\Cc3ccccc3C2=O)c(C)n1-c1ccccc1,63.8% (active)
7,Cc1ccc(N2CN=c3s/c(=C\c4cccnc4)c(=O)n3C2)cc1,84.1% (active)
8,Cc1nn(CC(=O)N2CCC(C(N)=O)CC2)c(=O)c2nn(-c3ccccc3)c(C)c12,-5.3%
9,Cc1nc(N2CCN(c3ccccn3)CC2)c2c(C)c(C(=O)N3CCN(c4cccc(Cl)c4)CC3)sc2n1,18%
10,Cc1ccc(NC2=CC(=O)CC(c3ccc(Cl)cc3)C2)cc1 (configuration not stated),-10.3%
11,Cc1cccc(-n2c(SCc3cc(=O)n4c(C)cccc4n3)nc3[nH]ncc3c2=O)c1,-6.2%
12,Cc1cc(C)nc(NS(=O)(=O)c2ccc(NC(=O)c3ccc4c(c3)OCCO4)cc2)n1,-42.8%
13,CC(C)(C)C1=C(C#N)C(c2cccnc2)C(C#N)=C(N)O1 (configuration not stated),19.8%
14,CCOC(=O)CSc1nc(N)c(C#N)cc1C#N,-40.2%
15,O=C(c1ccco1)N(Cc1ccccc1)c1cccc([N+](=O)[O-])c1,24%
16,O=C(c1cc2ccccc2oc1=O)N(Cc1ccc2c(c1)OCO2)Cc1ccco1,-2.2%
17,CCOc1ccc2nc(SCC(=O)Nc3ccc4c(c3)OCO4)sc2c1,67.3% (active)
18,Cc1ccc2nnnc(-c3ccccc3)c2c1,-32.7%
19,Cc1onc(-c2c(Cl)cccc2Cl)c1C(=O)N/N=C(\N)COc1ccc(Cl)cc1,71.9% (active)
20,Cc1cc(C)c2c(N)c(C(=O)NN)sc2n1,-9.3%
21,CN(C)c1ccc(/C=C/c2ccc3c4ccccc4ccc3[n+]2-c2ccccc2)cc1,71.6% (active)
22,Cc1cccc(OCc2nnc(SCc3nc4ccccc4c(=O)[nH]3)o2)c1,-16.2%
